From PubChem BioAssay AID1159580 (chemical genetic matrix, 2015)
Values joined by “and” are separate entries in the source; they are usually repeats but may differ in a detail not shown here. Equal entries are not always repeated. Among all 5,500 compounds or so, about 2,000 (36%) were called active. Inconclusive results (about 18%) are left out. Rule as the data show it: active = normalized growth mostly below about 0.91 (no sharp cut-off); inconclusive = no clear call, values can overlap the other calls; inactive = mostly above about 0.92. Some of the results follow.

Assay: chemical genetic growth profiling, strain panel (AID 1159580);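 also: tested at 20 µM; growth read once vehicle control cultures reached saturation at 30 °C; 1 = growth at the plate median or of vehicle wells; lower values mean less growth of the strain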
Conditions: S. cerevisiae deletion strains, growth OD

Measured: normalized growth

Cc1cc(N)c2ccccc2[n+]1CCCCCCCCCC[n+]1c(C)cc(N)c2ccccc21
active: locus YAL013W, strain DEP1, active compounds read low 0.0603 | locus YAL021C, strain ccr4, active compounds read low 0.0693 | locus YAL026C, strain drs2, active compounds read low 0.0714 | locus YAL030W, strain snc1, active compounds read low 0.0625 | locus YAL040C, strain CLN3, active compounds read low 0.0761 | locus YBL061C, strain skt5, active compounds read low 0.066 | locus YBR009C, strain hhf1, active compounds read low 0.0696 | locus YBR021W, strain FUR4, active compounds read low 0.0907 | locus YBR023C, strain chs3, active compounds read low 0.0647 | locus YBR171W, strain sec66, active compounds read low 0.0836 | locus YBR229C, strain ROT2, active compounds read low 0.0499 | locus YBR231C, strain swc5, active compounds read low 0.0655 | locus YBR279W, strain paf1, active compounds read low 0.105 | locus YCL011C, strain gbp2, active compounds read low 0.0611 | locus YCL016C, strain dcc1, active compounds read low 0.0686 | locus YCL029C, strain bik1, active compounds read low 0.0664 | locus YCL061C, strain MRC1 (second series), active compounds read low 0.0482 | locus YCL061C, strain MRC1, active compounds read low 0.0691 | locus YCL069W, strain vba3, active compounds read low 0.0657 | locus YCR088W, strain abp1, active compounds read low 0.0654 | locus YDL005C, strain med2, active compounds read low 0.0789 | locus YDL035C, strain GPR1, active compounds read low 0.0543 | locus YDL040C, strain nat1, active compounds read low 0.0635 | locus YDL074C, strain BRE1, active compounds read low 0.0853 | locus YDL101C, strain DUN1, active compounds read low 0.0584 | locus YDL134C, strain PPH21, active compounds read low 0.0503 | locus YDL185W, strain tfp1, active compounds read low 0.0607 | locus YDL192W, strain arf1, active compounds read low 0.0659 | locus YDR001C, strain nth1, active compounds read low 0.0643 | locus YDR069C, strain doa4, active compounds read low 0.0664 | locus YDR101C, strain arx1, active compounds read low 0.0626 | locus YDR137W, strain rgp1, active compounds read low 0.0886 | locus YDR150W, strain NUM1, active compounds read low 0.0524 | locus YDR159W, strain sac3, active compounds read low 0.0966 | locus YDR162C, strain NBP2, active compounds read low 0.0484 | locus YDR195W, strain ref2 0.14 | locus YDR297W, strain sur2, active compounds read low 0.0628 | locus YDR318W, strain mcm21, active compounds read low 0.0702 | locus YDR334W, strain swr1, active compounds read low 0.0697 | locus YDR335W, strain msn5, active compounds read low 0.0637 | locus YDR363W, strain ESC2, active compounds read low 0.0798 | locus YDR388W, active compounds read low 0.0589 | locus YDR392W, strain spt3, active compounds read low 0.104 | locus YDR502C, strain sam2, active compounds read low 0.066 | locus YEL003W, strain gim4, active compounds read low 0.0587 | locus YEL037C, strain rad23, active compounds read low 0.06 | locus YEL061C, strain CIN8 (second series), active compounds read low 0.066 | locus YEL061C, strain CIN8, active compounds read low 0.0508 | locus YER002W, strain NOP16, active compounds read low 0.0717 | locus YER015W, strain faa2, active compounds read low 0.064 | locus YER016W, strain bim1, active compounds read low 0.0649 | locus YER110C, active compounds read low 0.0798 | locus YER111C, strain swi4, active compounds read low 0.0774 | locus YER155C, strain BEM2 (second series), active compounds read low 0.0923 | locus YER155C, strain BEM2, active compounds read low 0.0729 | locus YER167W, strain BCK2, active compounds read low 0.0524 | locus YFR010W, strain ubp6, active compounds read low 0.0738 | locus YGL078C, strain dbp3, active compounds read low 0.0809 | locus YGL086W, strain mad1, active compounds read low 0.0599 | locus YGL167C, strain pmr1, active compounds read low 0.0819 | locus YGL173C, strain kem1, active compounds read low 0.0682 | locus YGL227W, strain vid30, active compounds read low 0.0671 | locus YGL240W, strain doc1, active compounds read low 0.0823 | locus YGL248W, strain PDE1, active compounds read low 0.0477 | locus YGL253W, strain hxk2, active compounds read low 0.0575 | locus YGR078C, strain PAC10, active compounds read low 0.0515 and 0.0686 | locus YGR135W, strain pre9, active compounds read low 0.0652 | locus YGR229C, strain SMI1, active compounds read low 0.0559 | locus YGR252W, strain gcn5, active compounds read low 0.156 | locus YHR013C, strain ard1, active compounds read low 0.116 | locus YHR027C, strain rpn1, active compounds read low 0.0661 | locus YHR030C, strain SLT2, active compounds read low 0.0523 | locus YHR079C, strain IRE1 (second series), active compounds read low 0.0634 | locus YHR094C, strain hxt1, active compounds read low 0.0669 | locus YHR129C, strain ARP1, active compounds read low 0.087 | locus YHR142W, strain chs7, active compounds read low 0.0778 | locus YHR200W, strain rpn10, active compounds read low 0.0666 | locus YIL066C, strain RNR3, active compounds read low 0.0524 | locus YIL073C, strain SPO22, active compounds read low 0.118 | locus YIL125W, strain kgd1, active compounds read low 0.0847 | locus YIR030C, strain dcg1, active compounds read low 0.0641 | locus YJL092W, strain hpr5, active compounds read low 0.062 | locus YJL095W, strain BCK1 (second series), active compounds read low 0.0654 | locus YJL095W, strain BCK1, active compounds read low 0.0618 | locus YJL115W, strain asf1, active compounds read low 0.0762 | locus YJL129C, strain trk1, active compounds read low 0.0876 | locus YJL134W, strain LCB3, active compounds read low 0.0487 | locus YJL154C, strain vps35, active compounds read low 0.0637 | locus YJL164C, strain tpk1, active compounds read low 0.0693 | locus YJL166W, strain qcr8, active compounds read low 0.0646 | locus YJL168C, strain set2, active compounds read low 0.064 | locus YJL187C, strain SWE1 (second series), active compounds read low 0.0504
